Test [1] is described as follows: rescue of PC12 cells from polyQ htt toxicity – LDH release (AID 1610). Particulars: PC12 mutant huntingtin toxicity, final LDH at 4 uM, stronger effect = lower value.
A short description of test [2]: growth inhibition, single agents and combos, UWB1.289, cell-based, BGB or cisplatin combos, synergistic combos for chromothripsis tumors (AID 1671456; in the data active means inhibition above about 80%;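 further: cells exposed to compound for four days; 0% = vehicle DMSO and 100% = killing by high DMSO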). Particulars: UWB1.289 ovarian carcinoma cells, stronger effect = higher value.
Test [3] can be described thus: growth inhibition, single agents and combos, LFS_MB_2R, cell-based, cisplatin combos, synergistic combos for chromothripsis tumors (AID 1671457; in the data active means inhibition above about 80%;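 further: cells exposed to compound for four days before readout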). Particulars: LFS_MB_2R medulloblastoma cells, stronger effect = higher value.
Test [4] can be described thus: UWB1.289_BRCA1 ovarian cancer growth, cell-based, BGB or cisplatin combinations (AID 1671459; in the data active means inhibition above about 80%). Particulars: UWB1.289 BRCA1 ovarian carcinoma, drug combinations, stronger effect = higher value.
Test [5] in a line: drug combination toxicity in non-malignant astrocytes – cell-based, BGB or cisplatin IC20 combos, cytotoxicity control for chromothriptic childhood tumor combination screen (AID 1671460; in the data active means inhibition above about 80%;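 further: cells exposed to compounds for 96 hours before viability readout; 0% = vehicle and 100% = killing control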). Particulars: Human astrocytes, viability inhibition, drug combinations, at 0.5 µM, stronger effect = higher value.
Test [6] in a line: liver-stage malaria parasite load reduction – cell-based, known kinase inhibitor set, luminescence, hepatoma host viability (AID 624392).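 Further: infected cells incubated roughly two days before readout.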 Particulars: Plasmodium liver stage in hepatoma cells, luciferase luminescence, concentration not given here; liver cell % of control: measured here: host liver cell viability; parasite % of control: stronger effect = lower value.
Test [7] can be described thus: chitosan synthesis blockers in C. neoformans – flow cytometry, Cibacron Brilliant Red staining (AID 1347148).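 Further: compound exposure lasted three days at 37 degrees C.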 Particulars: Cryptococcus neoformans chitosan, stronger effect = lower value; at 10 µM unless noted.
Test [8] is described as follows: compounds altering circadian rhythm period length – cell-based, LOPAC library, luminescence reporter (AID 2774).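 Further: values are relative to mean of DMSO wells on each plate.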 Particulars: circadian reporter cells, at 7 µM, actives lie on both sides.
Test [9] has as its target ATP-dependent translocase ABCB1 (Homo sapiens) (UniProt P08183). Kind of test: P-glycoprotein substrate transport blockade – cell-based (AID 377; in the data active means fluorescence slope change above about 50%). Particulars: MDR1-expressing cells, fluorescent substrate accumulation slope; stronger effect = higher value; concentration not given here.
Test [10] can be described thus: compounds altering viability of human ES cells (AID 493140).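 Further: cells exposed to compounds for four days before counting.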 Particulars: human embryonic stem cell survival screen; stronger effect = higher value.
Setting [11] is: measured here: inhibition with BGB combination, at 0.05 µM.
[12] abbreviates: measured here: inhibition with cisplatin combination, at 0.05 µM.
[13] abbreviates: measured here: combination with cisplatin, at 0.5 µM.
Setting [14] is: measured here: combination with cisplatin, at 5 µM.
[15] abbreviates: BGB combination, concentration series, at 5 µM.
Setting [16] is: cisplatin combination, concentration series, at 5 µM.
The mark [17] stands for this setting: measured here: combo with BGB IC20.
Where [18] appears, read: measured here: combo with cisplatin IC20.

Structures are written as SMILES. Where “and” joins values, the source holds several entries; their conditions need not be identical. Equal values may be shown once. Inconclusive results are not listed. Calls of active or inactive are those of the source. Unless noted, how the calls were made is not given here.

Sequence of ATP-dependent translocase ABCB1 (Homo sapiens) (P08183 whole entry, looked up): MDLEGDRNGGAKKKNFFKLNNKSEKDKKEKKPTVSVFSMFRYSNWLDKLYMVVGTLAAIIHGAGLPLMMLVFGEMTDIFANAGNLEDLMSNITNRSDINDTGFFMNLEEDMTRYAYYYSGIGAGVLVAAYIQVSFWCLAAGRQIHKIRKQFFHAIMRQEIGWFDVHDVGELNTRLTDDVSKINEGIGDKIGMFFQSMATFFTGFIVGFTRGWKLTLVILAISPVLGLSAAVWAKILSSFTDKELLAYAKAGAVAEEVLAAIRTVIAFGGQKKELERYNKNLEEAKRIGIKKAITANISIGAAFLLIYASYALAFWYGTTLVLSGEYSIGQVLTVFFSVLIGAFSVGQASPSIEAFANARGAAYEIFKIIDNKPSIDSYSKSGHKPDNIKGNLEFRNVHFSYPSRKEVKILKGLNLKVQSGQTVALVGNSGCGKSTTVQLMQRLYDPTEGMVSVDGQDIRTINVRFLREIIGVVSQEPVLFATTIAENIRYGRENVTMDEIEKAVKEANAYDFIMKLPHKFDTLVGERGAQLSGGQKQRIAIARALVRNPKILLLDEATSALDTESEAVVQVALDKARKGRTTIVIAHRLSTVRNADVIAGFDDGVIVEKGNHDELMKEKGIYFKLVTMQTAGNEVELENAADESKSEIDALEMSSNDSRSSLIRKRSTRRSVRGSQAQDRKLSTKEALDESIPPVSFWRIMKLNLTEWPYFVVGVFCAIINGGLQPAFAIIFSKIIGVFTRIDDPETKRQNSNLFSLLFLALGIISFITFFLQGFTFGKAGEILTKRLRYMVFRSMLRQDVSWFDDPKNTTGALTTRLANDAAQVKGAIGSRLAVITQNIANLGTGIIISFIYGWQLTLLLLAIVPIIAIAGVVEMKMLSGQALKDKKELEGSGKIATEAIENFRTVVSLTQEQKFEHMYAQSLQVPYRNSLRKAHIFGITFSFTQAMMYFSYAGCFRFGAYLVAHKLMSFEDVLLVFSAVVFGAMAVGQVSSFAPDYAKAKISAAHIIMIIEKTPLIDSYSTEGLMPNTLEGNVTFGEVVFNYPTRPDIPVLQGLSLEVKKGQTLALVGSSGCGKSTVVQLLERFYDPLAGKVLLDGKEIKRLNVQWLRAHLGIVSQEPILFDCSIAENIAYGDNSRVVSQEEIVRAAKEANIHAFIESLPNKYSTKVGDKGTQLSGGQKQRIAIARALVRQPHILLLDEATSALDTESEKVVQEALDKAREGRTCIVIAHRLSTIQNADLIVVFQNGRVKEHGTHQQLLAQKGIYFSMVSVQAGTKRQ

For `CC(=O)OCC(=O)[C@@]1(O)[C@H](C)CC2C3CCC4=CC(=O)C=C[C@]4(C)[C@@]3(F)[C@@H](O)C[C@@]21C` (some centres undefined), in test [1], the normalised LDH release amounted to 0.545.
For `O=c1[nH]c(-c2ccc(C(F)(F)F)cc2)nc2c1CSCC2`, the inhibition in [2] (at 0.5 µM) was -2.17% (inactive); in test [2] (setting [11]), -13.9%; in test [2] (setting [12]) it was -26.3%; in test [3] (at 0.5 µM) it was -7.37% (inactive); in test [3] (setting [13]), -7.07%; in test [3] (setting [14]), -6.53%. The inhibition in [4] (setting [15]) is -5.61%; in test [4] (at 0.5 µM) it was 0.36% (inactive); in [4] (setting [16]) it was 7.32%; in test [5], -1.27% (inactive); in test [5] (setting [17]), 0.645%; in [5] (setting [18]), -5.26%.
As for `NC(=O)c1ccc2[nH]ccc2c1`, in test [6], the liver cell % of control was 92.5% and 90.8% and 97.8%; the parasite % of control was 221% (inactive) and 164% (inactive) and 74.7% (inactive).
For `CCOC(=O)C1=C(N)Oc2ccc(Br)cc2C1C(C#N)C(=O)OCC` (centres undefined), the fold fluorescence in test [7] is 6.68 [at 122.2 µM] (inactive).
With `CCOC(=O)C1=C(C)NC(=S)NC1c1cccc(O)c1` (centres undefined), the period change in test [8] is 0.16 h (inactive).
Still for that read-out and setting: to `O=C(O)C1CCCN(CCC=C(c2ccccc2)c2ccccc2)C1` (centres undefined) belongs 0.005 h (inactive).
In the case of `CCCCC[C@H](O)/C=C/[C@H]1[C@H](O)CC(=O)[C@@H]1C/C=C\CCCC(=O)O`, in test [9], the fluorescence slope change was 51% (active). For the same compound, in test [10], the survival is 66.5 (inactive).
For the compound `O=C1Nc2ccc(I)cc2/C1=C/c1cc(Br)c(O)c(Br)c1`, the period change in [8] was -0.055 h (inactive). Also, in test [10], the survival was 109 (inactive). For the same compound, the fold fluorescence in test [7] is 4.68 [at 96 µM] (inactive).
In the case of `COc1cccc(-c2cc(=O)c3ccccc3o2)c1N`, in test [8], the period change was -0.07 h (inactive). Also, the survival in test [10] is 106 (inactive). Further, the fold fluorescence in [7] was 6.5 [at 187.1 µM] (inactive).
In the case of `CCc1c2c(nc3ccc(O)cc13)-c1cc3c(c(=O)n1C2)COC(=O)[C@]3(O)CC`, the inhibition is 74.5% (inactive) in test [2] (at 0.5 µM); 31% in test [2] (setting [11]); 49.3% in test [2] (setting [12]); 13.2% (inactive) in test [3] (at 0.5 µM); 48.9% in [3] (setting [13]); 61.9% in [3] (setting [14]). In addition, the inhibition in test [4] (setting [15]) is 102%; in test [4] (at 0.5 µM), 81.6% (active); in test [4] (setting [16]), 105%; in [5] it was 90.1% (active); in [5] (setting [17]), 94.5%; in test [5] (setting [18]) it was 87%.
As for `O=c1cc(-c2cccc3c2Sc2ccccc2S3)oc(N2CCOCC2)c1`, the inhibition in test [2] (at 0.5 µM) was -9.95% (inactive); in test [2] (setting [11]), -28.4%; in test [2] (setting [12]), -10.7%; in test [3] (at 0.5 µM), -22.3% (inactive); in test [3] (setting [13]), -27.3%; in test [3] (setting [14]), -42.7%. The inhibition in [4] (setting [15]) is -14.2%; in test [4] (at 0.5 µM), -17.9% (inactive); in test [4] (setting [16]) it was -3.21%; in test [5] it was -40.3% (inactive); in [5] (setting [17]) it was -56.7%; in test [5] (setting [18]), -32.4%.
With `O=C(O)c1ccc(-c2c[nH]c3ncc(-c4ccccc4)cc23)cc1C1CCCC1`, in [6], the liver cell % of control is 92% and the parasite % of control was 0.113% (active).
With `O=C1NC(=O)C(c2ccccc2[N+](=O)[O-])=C1Nc1ccc(O)c(Cl)c1`, the period change in test [8] is 0.15 h (inactive). Besides, the fold fluorescence in test [7] was 5.23 [at 139 µM] (inactive).
For `CS(=O)c1ccc(-c2nc(-c3ccc(F)cc3)c(-c3ccncc3)[nH]2)cc1` (centres undefined), in test [6], the liver cell % of control was 87.6% and 90.6% and 97.1%; the parasite % of control was 20.8% (inactive) and 18.7% (inactive) and 25.5% (inactive).
With `CCC(C)N(C)C(=O)c1cc2ccccc2c(-c2ccccc2Cl)n1` (centres undefined), in test [8], the period change was 0.03 h (inactive).
Consider `Cc1ccc(S(=O)(=O)/C=C/C#N)cc1`, for which the survival in test [10] was 9.17 (inactive). In [7], the fold fluorescence was 8.49 [at 241.3 µM] (inactive).
With `CC(C)(Sc1ccc(CCN(CCCCC2CCCCC2)C(=O)NC2CCCCC2)cc1)C(=O)O`, the period change in test [8] was -0.015 h (inactive).
With `N#CC(=C(/N)Sc1ccccc1N)/C(C#N)=C(\N)Sc1ccccc1N`, the survival in test [10] was 104 (inactive). For the same compound, in test [7], the fold fluorescence is 5.14 [at 131.4 µM] (inactive).
As for `O=Nc1c(-c2c(O)[nH]c3ccccc23)[nH]c2ccccc12`, the period change in test [8] is -0.845 h (active). Further, the survival in [10] was 71.6 (inactive). In addition, in [7], the fold fluorescence was 9.39 [at 180.3 µM] (inactive).
For the compound `CCCC[C@@H](C=O)NC(=O)[C@H](CC(C)C)NC(=O)OCc1ccccc1`, the fold fluorescence in [7] is 5.15 [at 137.9 µM] (inactive).
As for `Oc1cc(O)cc(/C=C/c2ccc(O)c(O)c2)c1`, the period change in test [8] is -0.07 h (inactive). Besides, the survival in test [10] was 27.6 (inactive). In addition, the fold fluorescence in test [7] is 4.54 [at 204.7 µM] (inactive).

Source of the values: PubChem BioAssay.
